Key:
Conditions in all cases: concentration: 1 μM,replicates: in singlicate; n = 1
[1] = system: CDK8
[2] = system: CDK9
[3] = system: CDKL1
[4] = system: CDKL2
[5] = system: CDKL3
[6] = system: CDKL5
[7] = system: CHEK1
[8] = system: CHEK2
[9] = system: CIT
[10] = system: CLK1
[11] = system: CLK2
[12] = system: CLK3
[13] = system: CLK4
[14] = system: CSF1R-autoinhibited
[15] = system: CSF1R
[16] = system: CSK
[17] = system: CSNK1A1L
[18] = system: CSNK1A1
[19] = system: CSNK1D
[20] = system: CSNK1E
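Also: KINOMEscan kinase panel screen.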

Structure (SMILES) | %Inh [1] [%] | %Inh [2] [%] | %Inh [3] [%] | %Inh [4] [%] | %Inh [5] [%] | %Inh [6] [%] | %Inh [7] [%] | %Inh [8] [%] | %Inh [9] [%] | %Inh [10] [%] | %Inh [11] [%] | %Inh [12] [%] | %Inh [13] [%] | %Inh [14] [%] | %Inh [15] [%] | %Inh [16] [%] | %Inh [17] [%] | %Inh [18] [%] | %Inh [19] [%] | %Inh [20] [%]
Cn1ccc2ncnc(Oc3ccc(NC(=O)Nc4cc(C(C)(C)C)on4)c(Cl)c3)c21 | 90.9 | 6 | 48 | 26 | 17 | 32 | 0 | 7 | 63 | 0 | 95.1 | 0 | 10 | 43 | 100 | 0 | 15 | 6 | 6 | 0
Cc1ccc(Nc2ccnc(Nc3ccc4c(c3)CS(=O)(=O)C4)n2)cc1O.Cl [GW579362] | 38 | 37 | 36 | 41 | 0 | 0 | 0 | 14 | 69 | 81 | 16 | 82 | 81 | 76 | 97.5 | 48 | 8 | 0 | 3 | 21
Cc1ccc2c(-c3ccnc(Nc4ccc(C(F)(F)F)cc4)n3)cnn2n1 [GW819776] | 36 | 23 | 39 | 69 | 77 | 61 | 0 | 0 | 19 | 83 | 72 | 31 | 67 | 0 | 11 | 0 | 0 | 7 | 31 | 19
CCNCC(Cc1ccccc1)NC(=O)c1cc(Br)c(-c2ccnc3[nH]ccc23)s1.Cl.Cl (centres unmarked) [GSK1383280] | 0 | 19 | 17 | 0 | 0 | 0 | 20 | 42 | 73 | 59 | 71 | 47 | 59 | 0 | 55 | 6 | 6 | 0 | 32 | 39
O=C(Nc1n[nH]c2cc(-c3ccco3)ccc12)C1CC1 [SB-737447] | 0 | 11 | 29 | 86 | 0 | 0 | 0 | 16 | 1 | 28 | 22 | 19 | 0 | 0 | 0 | 10 | 0 | 18 | 0 | 0
CSc1nccc(-c2c(-c3ccc(F)cc3)ncn2CCCN2CCOCC2)n1.Cl [SB-217146] | 1 | 0 | 36 | 10 | 0 | 11 | 0 | 0 | 0 | 0 | 0 | 0 | 18 | 0 | 0 | 0 | 0 | 6 | 54 | 10
COc1cccc(OC)c1C(=O)Nc1cccc(-c2nn3ccccc3c2-c2ccnc(Nc3cccc(F)c3)n2)c1 [GSK361065] | 0 | 0 | 15 | 6 | 3 | 0 | 13 | 0 | 36 | 21 | 21 | 0 | 0 | 4 | 60 | 18 | 0 | 25 | 9 | 64
COc1ccc(Nc2nccc(N3CCC(NC(=O)c4cccc(C#N)c4)C3)n2)cc1 (centres unmarked) [GSK1379730] | 17 | 0 | 24 | 0 | 0 | 0 | 0 | 0 | 0 | 11 | 0 | 5 | 21 | 24 | 0 | 0 | 11 | 0 | 29 | 27
CC(=O)Nc1nc2cnc(Nc3cc(NC(=O)c4cccc(CC(C)(C)C#N)c4)ccc3C)nc2s1 | 67 | 10 | 50 | 99.5 | 41 | 0 | 0 | 28 | 68 | 0 | 0 | 0 | 7 | 28 | 99.7 | 7 | 11 | 31 | 6 | 0
COC(=O)c1cccc(NC(=O)NC2CCN(c3ccnc(NCc4ccc(F)cc4)n3)CC2)c1 [GSK1379860] | 23 | 0 | 0 | 11 | 0 | 4 | 18 | 0 | 33 | 28 | 0 | 11 | 10 | 12 | 1 | 0 | 23 | 0 | 4 | 37
O=C(Nc1ccccc1)c1cccc(Oc2ccc3nccn3n2)c1 | 0 | 94.6 | 0 | 20 | 0 | 0 | 0 | 0 | 32 | 0 | 20 | 0 | 0 | 0 | 81 | 0 | 0 | 0 | 0 | 0
CC(=O)c1c(-c2ccncc2)[nH]c(-c2ccncc2)c1C [GW493036] | 0 | 87 | 0 | 43 | 16 | 35 | 83 | 0 | 100 | 99.8 | 82 | 65 | 96.1 | 19 | 12 | 8 | 79 | 93.4 | 93.7 | 90
CCn1c(-c2nonc2N)nc2cncc(CNC3CCNCC3)c21.Cl [SB-747651] | 24 | 0 | 0 | 20 | 0 | 0 | 48 | 0 | 24 | 31 | 17 | 7 | 56 | 0 | 10 | 0 | 19 | 0 | 26 | 21
CC(=O)Nc1ccc(-c2cc3ncnc(SCC(=O)O)c3s2)cc1 | 0 | 85 | 16 | 0 | 26 | 18 | 1 | 26 | 0 | 31 | 53 | 9 | 32 | 41 | 48 | 12 | 5 | 33 | 4 | 0
CN1CCN(CCNc2nc3cc(Oc4ccc(NC(=O)Nc5cc(C(F)(F)F)ccc5F)cc4)ccc3[nH]2)CC1.Cl.Cl [GW768504] | 55 | 0 | 3 | 56 | 43 | 0 | 0 | 3 | 67 | 2 | 0 | 0 | 14 | 0 | 60 | 0 | 0 | 19 | 0 | 6
Cc1n[nH]c2cc(Nc3ccnc(Nc4cccc(CN5CCOCC5)c4)n3)ccc12 [GW682569] | 35 | 4 | 2 | 17 | 0 | 0 | 0 | 27 | 35 | 29 | 3 | 11 | 0 | 68 | 87 | 27 | 0 | 0 | 10 | 19

— publication PMC5540273 (PLoS ONE, 2017)
